Experimental data as given in PubChem BioAssay.

Assays:
[1] = tested on: Botulinum neurotoxin type F light chain protease (Clostridium botulinum); assay: Botulinum neurotoxin type F light chain protease inhibition, multiplex microsphere flow cytometry, validation set (AID 588459); conditions: multiplex microsphere protease substrate cleavage assay, at 10 µM, hits give high values
[2] = molecular target: Botulinum neurotoxin type A (Clostridium botulinum) (UniProt P0DPI0); assay: BoNT/A light chain protease inhibitors, biochemical, multiplex microsphere flow cytometry, validation set (AID 588460); conditions: at 10 µM, hits give high values
[3] = molecular target: Lethal factor (Bacillus anthracis) (UniProt P15917); assay: Lethal factor protease inhibitors, Bacillus anthracis, multiplex microsphere cleavage assay, validation set (AID 588461); conditions: flow cytometry, at 10 µM, hits give high values

Measured: inhibition

Chain of Lethal factor (Bacillus anthracis) (P15917 whole entry, looked up): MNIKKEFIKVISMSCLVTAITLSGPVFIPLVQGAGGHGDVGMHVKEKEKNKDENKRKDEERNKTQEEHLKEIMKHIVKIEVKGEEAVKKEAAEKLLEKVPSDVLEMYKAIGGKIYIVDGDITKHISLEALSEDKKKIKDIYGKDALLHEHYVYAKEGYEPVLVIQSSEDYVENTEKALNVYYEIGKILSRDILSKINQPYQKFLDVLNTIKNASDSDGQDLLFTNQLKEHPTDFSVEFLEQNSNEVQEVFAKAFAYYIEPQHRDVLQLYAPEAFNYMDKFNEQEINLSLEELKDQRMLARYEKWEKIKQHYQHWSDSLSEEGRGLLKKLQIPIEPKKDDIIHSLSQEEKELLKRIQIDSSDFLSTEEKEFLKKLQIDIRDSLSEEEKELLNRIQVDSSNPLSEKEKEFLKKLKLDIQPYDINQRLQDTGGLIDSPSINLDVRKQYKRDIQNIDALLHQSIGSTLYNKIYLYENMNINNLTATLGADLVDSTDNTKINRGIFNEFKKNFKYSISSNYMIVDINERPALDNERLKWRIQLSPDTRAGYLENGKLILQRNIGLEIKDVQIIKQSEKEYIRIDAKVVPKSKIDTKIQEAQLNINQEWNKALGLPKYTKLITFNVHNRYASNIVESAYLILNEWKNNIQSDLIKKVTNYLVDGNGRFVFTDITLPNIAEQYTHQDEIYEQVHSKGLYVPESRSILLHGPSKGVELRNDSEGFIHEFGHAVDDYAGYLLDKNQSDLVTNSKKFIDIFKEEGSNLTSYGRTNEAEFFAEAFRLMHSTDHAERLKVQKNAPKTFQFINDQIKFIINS
Chain of Botulinum neurotoxin type A (Clostridium botulinum) (P0DPI0 whole entry, looked up): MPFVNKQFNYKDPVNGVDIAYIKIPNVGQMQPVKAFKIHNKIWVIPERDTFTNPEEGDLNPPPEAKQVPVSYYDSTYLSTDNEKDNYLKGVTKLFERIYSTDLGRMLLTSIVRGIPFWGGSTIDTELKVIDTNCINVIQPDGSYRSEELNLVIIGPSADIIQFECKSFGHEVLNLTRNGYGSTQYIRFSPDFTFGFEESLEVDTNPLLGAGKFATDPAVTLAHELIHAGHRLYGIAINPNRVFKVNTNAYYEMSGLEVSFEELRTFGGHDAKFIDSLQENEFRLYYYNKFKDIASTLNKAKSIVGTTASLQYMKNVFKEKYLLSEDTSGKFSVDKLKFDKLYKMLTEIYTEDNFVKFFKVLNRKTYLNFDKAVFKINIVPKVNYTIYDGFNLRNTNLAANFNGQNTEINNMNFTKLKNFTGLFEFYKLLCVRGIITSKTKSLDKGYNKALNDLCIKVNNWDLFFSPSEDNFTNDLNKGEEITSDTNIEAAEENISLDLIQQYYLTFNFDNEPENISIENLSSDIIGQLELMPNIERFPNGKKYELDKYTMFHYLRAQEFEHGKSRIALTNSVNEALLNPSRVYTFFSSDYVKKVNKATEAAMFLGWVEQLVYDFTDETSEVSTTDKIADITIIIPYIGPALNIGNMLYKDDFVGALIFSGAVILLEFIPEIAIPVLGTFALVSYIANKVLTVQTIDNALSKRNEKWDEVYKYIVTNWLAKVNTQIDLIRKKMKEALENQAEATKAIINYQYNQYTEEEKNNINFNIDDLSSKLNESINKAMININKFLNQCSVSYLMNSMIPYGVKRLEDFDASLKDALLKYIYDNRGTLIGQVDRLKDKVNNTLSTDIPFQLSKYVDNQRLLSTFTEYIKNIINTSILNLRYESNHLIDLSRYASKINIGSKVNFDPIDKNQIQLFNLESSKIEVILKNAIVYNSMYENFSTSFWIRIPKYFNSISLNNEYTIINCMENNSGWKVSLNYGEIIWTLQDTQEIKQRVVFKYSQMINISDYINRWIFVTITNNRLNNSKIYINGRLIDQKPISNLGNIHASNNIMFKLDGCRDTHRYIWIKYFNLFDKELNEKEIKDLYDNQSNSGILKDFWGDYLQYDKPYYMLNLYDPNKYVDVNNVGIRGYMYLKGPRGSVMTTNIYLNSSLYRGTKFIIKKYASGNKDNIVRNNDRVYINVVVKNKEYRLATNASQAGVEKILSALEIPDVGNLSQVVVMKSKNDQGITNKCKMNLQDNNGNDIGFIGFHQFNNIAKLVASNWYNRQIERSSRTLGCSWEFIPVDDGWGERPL

COCC1CCCN(Cc2cn[nH]c2-c2cc3ccccc3o2)C1 (stereo not given)
inactive: [1] -0.1% | [2] -1.5% | [3] -3.9%

O=C(Cc1c[nH]c2ccccc12)OCCOC(=O)Cc1c[nH]c2ccccc12
inactive: [1] 0.9% | [2] -0.1% | [3] -5.9%

CC1(C)S[C@@H]2[C@H](NC(=O)C(C(=O)O)c3ccccc3)C(=O)N2[C@H]1C(=O)O (stereo not given in full)
inactive: [1] 3.8% | [2] 1.2% | [3] -6.1%

Cc1nc2ccccn2c(=O)c1CCN1CCC(C(=O)c2ccc(F)cc2)CC1
inactive: [1] 1.5% | [2] 0.8% | [3] -0.4%

COc1ccc(NC2=C(Cl)C(=O)N(c3ccccc3)C2=O)c(OC)c1
inactive: [1] 3.7% | [2] 1% | [3] -0.3%

CCCCNc1ccc(C(=O)OCCN(C)C)cc1
inactive: [1] 0.2% | [2] 0.4% | [3] 2.7%

COc1ccc(/C=C\c2cc(OC)c(OC)cc2CC[N+](C)(C)C)cc1OC
inactive: [1] 2% | [2] -1.4% | [3] 3.5%

O=C(Nc1ccccc1)OCC1CCCN2CCCCC12 (stereo not given)
inactive: [1] 0.6% | [2] 0.3% | [3] 2.5%

C[C@]12CC[C@@H]3c4ccc(O)cc4[C@@H](O)C[C@H]3[C@@H]1CC[C@@H]2O
inactive: [1] 3.3% | [2] -0.4% | [3] 0.8%

O=C(O)CCSCCC(=O)O
inactive: [1] 1.3% | [2] -1.1% | [3] -7.4%

CC(=O)[C@H]1[C@H](C#N)C[C@H]2[C@@H]3CC=C4C[C@@H](O)CC[C@]4(C)[C@H]3CC[C@@]21C
inactive: [1] 4.5% | [2] 1.4% | [3] 4.8%

O=C(CCCCC(=O)NC1CCCC1)NC1CCCC1
inactive: [1] 1.5% | [2] 0.2% | [3] -3.4%

COc1cccc(N2CC34C=CC(O3)C(C(=O)O)C4C2=O)c1 (stereo not given)
inactive: [1] 3.9% | [2] 0.3% | [3] 6%

FC(F)(F)c1ccc(-c2noc(CN3CCCN(C4CCCCC4)CC3)n2)cc1
inactive: [1] -2% | [2] -1.4% | [3] -7%

C/C(=N/N1CCN(Cc2cccc3ccccc23)CC1)c1cccnc1
inactive: [1] 6.2% | [2] -0.9% | [3] -4%

CC[N+](C)(C)c1cccc(O)c1
inactive: [1] 1.7% | [2] -0.2% | [3] 0.7%

COc1cccc2cc(-c3ccccc3)c(=O)oc12
inactive: [1] -1.9% | [2] -1.7% | [3] 1.7%

COc1cc(CNCCc2c[nH]c3ccccc23)cc(Cl)c1OCC(N)=O
inactive: [1] -3.4% | [2] 0% | [3] -5.2%

CCCCOc1ccc(C(=O)CCN2CCCCC2)cc1
inactive: [1] 3.4% | [2] 1.8% | [3] -1.7%

COc1ccc(C2C(C(=O)c3ccco3)=C(O)C(=O)N2CC2CCCO2)cc1 (stereo not given)
inactive: [1] 1.3% | [2] 0.2% | [3] -4.2%

O=C(O)CCCCCNC(=O)Nc1ccc2c(c1)OCCO2
inactive: [1] 1.3% | [2] -1.4% | [3] -10.1%

COc1ccc(CCN(C)CCCC(C#N)(c2cc(OC)c(OC)c(OC)c2)C(C)C)cc1OC (stereo not given)
inactive: [1] 5.3% | [2] 1.8% | [3] 6.4%

Nc1nc(Cl)nc2c1ncn2[C@@H]1O[C@H](CO)[C@@H](O)[C@H]1O
inactive: [1] 3.3% | [2] 0.5% | [3] -6.9%

Cc1cc(C(=O)Nc2ccccc2C(=O)N2CCCCC2)ccc1[N+](=O)[O-]
inactive: [1] 2.8% | [2] 2.4% | [3] -0.1%

Cc1[nH]c2ccccc2c1C(=O)C(=O)NCc1ccco1
inactive: [1] 0.1% | [2] -0.7% | [3] -5.5%
